High-throughput results from PubChem BioAssay.
This excerpt belongs to a sample that is enriched for hits.
Pf Dd2 growth = blocks in vitro growth of P. falciparum Dd2. hit rate 4.3% among 120,000. Potency, µM (doses to about 28.9 µM), usual class: inhibitors. P. falciparum Dd2 growth, SYBR Green, 72 h. AID 1347417; active = well fitted inhibition curve with a large enough effect; also: nearly all actives have a fitted effect of over 65% in size
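Readout: SYBR Green fluorescence, 485 nm excitation, 535 nm emission, after ~16 h lysis at 37C. Before that, Dd2-infected red cells (2.5% hematocrit) grew 72 h with compound, 29 uM top final concentration.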
Large screens that a line does not name were inactive.

CNC(=O)c1[nH]nc2c1C(c1c(C)nc3ccc(Cl)cn13)CC(=O)N2 (configuration not stated)	none
CCCN1C(=O)c2[nH]nc(-c3ccccc3O)c2C1c1ccc(OCc2ccccc2)c(OC)c1 (configuration not stated)	Pf Dd2 growth 10µM
COCC(=O)N[C@H]1C[C@@H](Cc2cc(CN(C)Cc3ccccc3)on2)C1(C)C	Pf Dd2 growth 8.91µM
COc1ccc(C2Cn3nnc(C(=O)N4CCN(C(=O)c5cc(C)ccc5C)CC4)c3CO2)cc1 (configuration not stated)	none
COc1cccc(C2CNC(=O)c3nc(Cn4nc(C)c(C)c4C)[nH]c3C2)c1 (configuration not stated)	Pf Dd2 growth 10µM
COCCn1c(Cn2c(C)cc(=O)n(C)c2=O)nnc1C1CC(N)C1 (configuration not stated)	none
COc1ccc(-c2nc(C(C)C)nc3c2CCN(C(=O)c2ccc(F)cc2)CC3)cc1	Pf Dd2 growth 11µM
CCOc1ccccc1C(=O)N1CCCC2(C1)NC(=O)N(Cc1ccc(Cl)cc1)C2=O (configuration not stated)	none
O=C(Cn1c(=O)n(-c2cccc(Cl)c2)c(=O)c2sc3ccccc3c21)NC1CCCCC1	none
O=C(c1c[nH]c2ccccc12)N1CCC(Cc2nncn2CC2CC2)C1 (configuration not stated)	none
O=c1n(-c2ccc(C(F)(F)F)cc2)nc2n1CCN([S+](=O)([O-])c1cccc(C(F)(F)F)c1)C2	none
O=C(O)c1ccc(CN2CC[C@H](c3nnc(-c4cccnc4)o3)C2)cc1	none
Cc1c(C(=O)Nc2ccc(F)cc2)sc2nc[nH]c(=O)c12	none
O=C(CCC1CCN(C(=O)c2ccccc2)CC1)NCc1cccc(C(F)(F)F)c1	none
CCN(Cc1ccccc1)C(=O)c1sc2nc3n(c(=O)c2c1C)CCCC3	none
CCOCC(=O)N1CCN(C(=O)N2CC3CC(C2)[C@H]2CCCC(=O)N2C3)CC1 (some centres not stated)	none
CCOC(=O)CCNC(=O)c1ccc2c(c1)N(CC)C1CCCCCN1C2=O (configuration not stated)	none
CC1=C[C@@H](CNCc2ccc(C#N)cc2)[C@H](C(C)C)C[C@H]1Cc1nnc(-c2cccnc2)o1	none
CC(C)c1ccc(-n2cc(CN3CCCC(O)(CN(C)C)C3)cn2)cc1 (configuration not stated)	Pf Dd2 growth 6.3µM
CNC(=O)[C@@H]1C[C@@H](O)CN1C1CCN(C(=O)c2noc(C)c2Cc2c(C)noc2C)CC1	none
CN(Cc1ccc(N2CCCCC2)cc1)C(=O)CCC[C@H]1NC[C@@H]2C[C@H]1CN(Cc1ccccc1)C2	Pf Dd2 growth 4.5µM
Cc1ccc(-c2nnc(SCCOc3ccccc3)o2)cc1	none
Cc1cc(C)cc(NC(=O)Cn2nc3n(c2=O)CCCCC3)c1	none
COc1cc(=O)n2c(c1C(=O)Nc1ccc(C)cc1)CCCC2	none
CCc1ocnc1C(=O)N1CCC2(CC1)CC(c1ccccc1)CN(C)C2 (configuration not stated)	none
Cc1cc(-c2cnc3[nH]cc(CC(=O)NCc4cccnc4)c3c2)ccn1	none
O=C(Cc1c[nH]c2ncc(-c3cccnc3)cc12)NC1CC1	none
CSc1cccc(NC(=O)O[C@@H]2CC[C@]3(C)C(CC[C@@H](O)[C@H]3CC(=O)N3CC[C@H](NC(C)=O)C3)[C@]2(C)CO)c1 (some centres not stated)	none
O=C1NCCOCCCN(C(=O)C2CCCC2)[C@H]2CCCC[C@@H]12	none
c1cc2nc(C3CCNC3)[nH]c2cn1 (configuration not stated)	none
COc1ccccc1Nc1ncc2c(n1)CN(C(=O)c1ccc(Oc3ccccc3)cc1)CCN2	Pf Dd2 growth 8.9µM
Cc1nn(-c2ccc(C(C)C)cc2)c(C)c1[C@@H]1C=C[C@@H](NC(=O)Nc2ccc(Cl)cc2)C1	none
O=C1NCc2ccccc2CC12CCCN2Cc1ccc(Cl)cc1 (configuration not stated)	none
CC(C)NC(=O)NC[C@H]1O[C@@H](CO)[C@@H](O)[C@H]1N1CCN(C)CC1	none
COCCNC(=O)CCSc1nc(-c2ccc(OC)cc2)cc(C(F)(F)F)n1	none
O=C1O[C@@H]2CN(Cc3cnc[nH]3)C[C@@H]2N1CCc1ccc(F)cc1	none
CCOC(=O)c1ccc(NC(=O)c2c(NCc3sccc3C)sc3c2CCCCC3)cc1	Pf Dd2 growth 10µM
CCCN(CC1CCOC1)C(=O)c1ccc(F)cc1F (configuration not stated)	none
OCC1(CN2CCCC2)CCN(Cc2cccc(O)c2)CC1	none
Cc1nn(C)cc1NC(=O)CN1CCC(=O)N(CC2CC2)C(C(C)C)C1 (configuration not stated)	none
CCOc1ccc(CN2C(=O)c3ccccc3Sc3ccc(C(=O)NCc4ccco4)cc32)cc1	Pf Dd2 growth 5.01µM
CCc1cccc(C)c1NC(=O)CN1C=C(C(=O)OC)C(C)=NS1(=O)=O	none
Cc1ccccc1Cn1nnc2c(=O)[nH]c(C3CCCN(C(=O)c4ccc(C(C)(C)C)cc4)C3)nc21 (configuration not stated)	Pf Dd2 growth 8.9µM
O=C(NCC1CC1)c1cn(C2CN(C(=O)NCC3CCCO3)C2)nn1 (configuration not stated)	none
c1ccc(-c2ccc3ncc(Nc4ccc5c(c4)OCCO5)n3n2)cc1	none
CCC(C)NC(=O)c1ccc2c(c1)N(Cc1ccccc1)C(=O)c1ccccc1S2 (configuration not stated)	none
Cc1nn(CC(=O)NCc2ccccc2Cl)c(=O)c2nn(-c3ccccc3)c(C)c12	none
COc1ccc(C(C)=O)cc1CSc1nc(NCCc2ccccc2)c2ccccc2n1	Pf Dd2 growth 11µM
Cc1nn2c(c1-c1ccccc1Oc1ccccc1)N(C(=O)c1ccc(F)cc1)CCC2	none
COc1ccc(C(=O)Nc2cc(C(F)(F)F)ccc2N2CCN(c3ccccc3)CC2)cc1OC	none
CN(Cc1ccc(F)cc1)c1ccc2ncc(Nc3ccc4c(c3)OCO4)n2n1	none
CCNC(=O)CCc1c(C)nn(-c2ccc(F)cc2)c1Oc1ccccc1	none
Cc1cc(C)c(C(=O)N2CCC(=O)N(CC3CC3)C(C(C)C)C2)cc1C (configuration not stated)	none
N#Cc1ccc(S(=O)(=O)NCC(=O)N2CCCCCNC(=O)CC2c2ccccc2)cc1 (configuration not stated)	none
CCOc1ccccc1NC(=O)c1c(NCc2ccc(OC)c(OC)c2OC)sc2c1CCC(C)C2 (configuration not stated)	none
O=S(=O)(N[C@@H]1CCOC[C@H]1O)c1cccc(C(F)(F)F)c1	none
CC1(c2ccccc2)N(Cc2ccccc2C#N)C(=O)OC12CCN(C(=O)c1ccc(F)cc1)CC2 (configuration not stated)	none
CCn1nccc1C(=O)N1CCCC(n2c(C)cnc2COC)C1 (configuration not stated)	none
CCOC(=O)C1=C(C)N=C2SC=C(CC(=O)NCCOC)N2C1c1cccc([N+](=O)[O-])c1 (configuration not stated)	none
Cc1ccccc1NC(=O)CN1C(=O)C(c2ccccc2)=NC12CCCCCC2	none
COCCN1CC(CO)C2(CCN(C(=O)CN3CCOCC3)CC2)C1 (configuration not stated)	none
Cc1ccc(-c2cc(C3CCN(C(=O)c4ccncc4)CC3)[nH]n2)cc1	none
C/C(=C\c1ccccc1)CN1CCCCC12Cc1ccccc1CNC2=O (configuration not stated)	none
CNC(=O)CCn1ncc2cc(OCc3ccccc3-c3c(Cl)cccc3OC)ccc21	Pf Dd2 growth 3.98µM
COc1ccccc1C(CC(=O)NCC(C)C)c1cn(C)c2ccccc12 (configuration not stated)	none
Cc1ccc(Nc2nnc(-c3ccc(C)c(S(=O)(=O)N4CCOCC4)c3)c3ccccc23)c(C)c1	Pf Dd2 growth 7.9µM
COc1ccc(C(=O)Nc2ccc3c(c2)CN(Cc2ccc(F)cc2)C(=O)C(C)O3)c(OC)c1 (configuration not stated)	none
Cc1cnc(C(=O)N2CCn3c(nnc3[C@@H]3C[C@@H](O)CN3Cc3ccccc3)C2)cn1	none
CCOCC(=O)Nc1ccc2ncnc(N3CCCCC3)c2c1	none
COCCNC(=O)C1(C)CN(Cc2ccccc2)Cc2ccc(Nc3ccccc3)nc21 (configuration not stated)	none
